Screens deposited in PubChem by ICCB-Longwood Screening Facility, Harvard Medical School.
Shown is part of a subset that was picked to be rich in hits.
S aureus helic: blocks Staphylococcus aureus DNA helicase | purified S. aureus helicase, fluorescence unwinding assay | inhibition, % (concentration not given with the values) | 120,000 compounds, 0.05% hits; in the data active means inhibition above about 25%, passing the limit was not always enough
Sa growth 42C: S. aureus growth inhibition; S. aureus RN4220 growth, OD600, 20 h, 42 °C; stronger effect = lower value; relative growth, % (test concentration not listed); 170,000 compounds, 0.53% hits; AID 720641;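 active means relative growth at most 50% at the other temperature and 20+ points below 30 °C, or under 10% at both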
Each line names hits and unclear results; the compound was inactive in the other large screens.

Cc1cc(NCc2cccnc2)n2ncnc2n1	none
Cc1cc2c(CCl)cc(=O)oc2cc1C(C)C	none
Fc1ccc(Nc2nc3nonc3nc2Nc2cccc(C(F)(F)F)c2)cc1	Sa growth 42C -1.0 (no result: S aureus helic)
CN(CC(=O)Nc1nccs1)S(=O)(=O)c1ccc2c(c1)CCC(=O)N2	none
O=C(/C=C(\O)c1ccc(Br)cc1)C(=O)Nc1ccccc1	none (no result: S aureus helic)
O=C(CN1CCN(c2ncnc3scc(-c4ccc(Cl)cc4)c23)CC1)NC1CC1	none
O=C(OCc1ccc(F)cc1)c1cc(-c2ccco2)nc2ccccc12	Sa growth 42C 6.6
NC1CCN(c2c(F)cc3c(=O)c(C(=O)O)cn(C4CC4)c3c2Cl)C1 (stereo not drawn)	Sa growth 42C -0.9 (no result: S aureus helic)
C=C(NC(=O)C(=C)NC(=O)c1csc(C2=NC3c4csc(n4)C4NC(=O)c5csc(n5)C(C(C)(O)C(C)O)NC(=O)C5CSC(=N5)C(=CC)NC(=O)C(C(C)O)NC(=O)c5csc(n5)C3(CC2)NC(=O)C(C)NC(=O)C(=C)NC(=O)C(C)NC(=O)C(C(C)CC)NC2C=Cc3c(C(C)O)cc(nc3C2O)C(=O)OC4C)n1)C(N)=O (stereo not drawn)	Sa growth 42C -1.0 (no result: S aureus helic)
COc1ccc(SCC(=O)O)cc1	none
Cc1c(O)ccc(-c2n[nH]c(C(F)(F)F)c2Oc2ccccc2)c1O	none (no result: Sa growth 42C)
CCc1nnc(NS(=O)(=O)c2ccc(N)cc2)s1	Sa growth 42C 9.7
Cc1ccc(Nc2cc(C)nc(-n3nc(C)cc3C)n2)cc1	Sa growth 42C 0.2 (no result: S aureus helic)
COc1ccc(OC(=O)c2cc(-c3ccc4c(c3)OCCO4)on2)cc1	none (no result: S aureus helic)
O=C(O)[C@H]1/C(=C/CO)O[C@@H]2CC(=O)N21	Sa growth 42C 15 (no result: S aureus helic)
CCCSC(=S)c1c(C)[nH]n(-c2ccc(C)cc2)c1=O	none (no result: S aureus helic)
CCc1ccc(Nc2c3c(nc4ccccc24)CCCC3)cc1	none
CSC1=C(C#N)C2(CCCCC2)C(c2nc(-c3ccc(C)cc3)cs2)C(N)=N1 (stereo not drawn)	none (no result: Sa growth 42C)
COc1ccc(CCN(C)c2nc(N)c3c(N)nc(SCC(=O)O)cc3c2C#N)cc1OC	Sa growth 42C 0.7
O=c1c2ccccc2nc2sc(Nc3c(F)cccc3F)nn12	none
Cc1ccc2c(c1)c1c3n2CCCNC3CCC1 (stereo not drawn)	none
Oc1c(CN2CCCCC2)ccc2cccnc12	none
O=S(c1c(F)c(F)c(F)c(F)c1F)c1c(F)c(F)c(F)c(F)c1F	Sa growth 42C 0.7
O=C(Nc1ccc(Cl)c(Cl)c1)OCc1ccco1	none
CCN(c1ccccc1)S(=O)(=O)c1ccc(Cl)cc1	none
Cc1cccc(CS(=O)(=O)c2ncc(Cl)c(C(=O)NCc3ccccc3)n2)c1	Sa growth 42C 1.6 (no result: S aureus helic)
O=c1[nH]c2ccc(Br)cc2c(-c2ccccc2)c1N1CCCCC1	none (no result: Sa growth 42C)
COc1ccc(NC(=O)CCS(=O)(=O)c2nc(-c3cccs3)cc(C(F)(F)F)n2)cc1	none (no result: S aureus helic)
CCN1CCN(c2cc3c(cc2F)c(=O)c(C(=O)O)cn3C2CC2)CC1	Sa growth 42C -0.9 (no result: S aureus helic)
Oc1ccc(Br)cc1C1CC(c2ccccc2)=NC(c2ccco2)N1 (stereo not drawn)	Sa growth 42C 2.5
O=S(=O)(c1ccc(-n2cccn2)cc1)N1CCCC1	none
CCSc1nc2c(c(=O)[nH]c(=O)n2C)n1Cc1ccc(C)cc1	none
CNC(=S)N(Cc1cc2ccc(OC)cc2[nH]c1=O)C1CCCC1	none
CC(C)(C)CC(C)(C)c1ccc(OCCOCC[N+](C)(C)Cc2ccccc2)cc1	Sa growth 42C -0.3 (no result: S aureus helic)
Cc1cc(C)nc(NNC(=S)NC2CC3CCC2C3)n1 (stereo not drawn)	none
c1cc2c(cc1C1CCCCC1)c1c3n2CCCNC3CCC1 (stereo not drawn)	Sa growth 42C -0.8
NNc1nc(NN)nc(Nc2cccc(C(F)(F)F)c2)n1	none
C/C(=N\N1C(=O)c2ccccc2NC12CCCCC2)c1ccccc1O	none
CCn1cc(C(=O)NCc2cccnc2)c(=O)c2cc(S(=O)(=O)N3CCCC3)ccc21	none
O=C(NCCc1ccccc1)c1sc(=S)n2c1[nH]c(=O)c1ccccc12	none
CSc1ccc(S(=O)(=O)NCC2CCCO2)cc1 (stereo not drawn)	none
O=C(CCCN1C(=O)c2ccccc2Sc2ncccc21)NCc1ccccc1Cl	none
CCn1cc(C(=O)O)c(=O)c2cc(F)c(F)cc21	none
Cc1cc(Nc2ccc(Cl)cc2C)nc(-n2nc(C)cc2C)n1	none (no result: S aureus helic)
CCn1c(O)c(N=NS(=O)(=O)c2ccc(C)cc2)c2cc(Cl)ccc21	Sa growth 42C 0.8
CN1CCN(c2c(F)cc3c(=O)c(C(=O)O)cn(CCF)c3c2F)CC1	none (no result: S aureus helic)
COCc1nnc(NS(=O)(=O)c2ccc(OC)cc2)s1	none
O=C(NC12CC3CC(CC(C3)C1)C2)c1ccccc1Cl	none
Cc1cccc(OC(=O)c2cc(-c3ccc4c(c3)OCCO4)on2)c1	Sa growth 42C 1.8 (no result: S aureus helic)
CC(C)c1ccc(OC(=O)c2cc(-c3ccc4c(c3)OCCO4)on2)cc1	none (no result: S aureus helic)
COc1cc(C)c(Cc2cnc(N)nc2N)cc1OC	Sa growth 42C -0.2 (no result: S aureus helic)
Cc1ccc(-c2nn(-c3ccccc3)cc2/C=C\C(N)=O)cc1	none
Cc1ccc(C(=O)c2ccc(N3CCOCC3)c(F)c2)cc1	none
Cc1cc(C)c(NC(=O)c2cn3c4c(c(N5CCN(C)CC5)c(F)cc4c2=O)OCC3C)c(C)c1 (stereo not drawn)	none
COc1ccc(OC)c(CCNC(=O)C2CCCN(c3nc4ccccc4[nH]3)C2)c1 (stereo not drawn)	none
CCOC(NC(=O)c1ccccc1)(C(F)(F)F)C(F)(F)F	none (no result: S aureus helic)
C[n+]1ccc(/C=C/c2ccc3c(c2)OCO3)c2ccccc21	Sa growth 42C 0.0
Fc1ccccc1-c1nnc(-c2ccccc2OC(F)(F)F)o1	none (no result: S aureus helic)
COC(=O)c1ccccc1NC(=O)Nc1nnc(N2CCCC2)s1	none
COc1ccc(S(=O)(=O)NNc2ncnc3sc4c(c23)CCCC4)cc1	none
CC[N+](C)(CC)Cc1ccccc1	none
Cc1csc(=O)n1CCC(=O)OCC(=O)NC1CCS(=O)(=O)C1 (stereo not drawn)	none
CS(=O)(=O)c1sc(C#N)c2c1C(=O)CCC2	Sa growth 42C 0.4
OCCN1CCSC1=Nc1ccccc1C(F)(F)F	none
Cc1ccnc(-n2c(C)ccc2C)c1	none (no result: S aureus helic)
CCn1cc(C(=O)O)c(=O)c2cc(F)c(N(C)CCc3ccc(OC)c(OC)c3)cc21	Sa growth 42C 0.0
O=C(O)c1cccc(Oc2cccc(C(F)(F)F)c2)c1	none
Cc1ccc(C)n1-c1ccc(SCC(=O)O)cc1	S aureus helic 42
CCC(=O)OCC(=O)Nc1cccc2ccccc12	none
CC(C)(C)c1ccc(C(=O)Nc2ccc(S(N)(=O)=O)cc2)cc1	Sa growth 42C 2.7
Cc1nnc(NC(=O)c2ccc(S(=O)(=O)N(CC(C)C)CC(C)C)cc2)o1	Sa growth 42C 0.2
CCC(=O)N1CCN(c2ccc(OC)cc2)CC1	none
COC(=O)CCS(=O)(=O)c1nc(-c2cccs2)cc(C(F)(F)F)n1	Sa growth 42C 1.4
